Values joined by “and” are separate entries in the source; they are usually repeats but may differ in a detail not shown here. Equal entries are not always repeated. Hit rate of the full screen: of about 370,000 compounds, about 1,600 (0.43%) were called active. Many of the other results were omitted from the sample, so actives are more common in it than they were. Values without a mark were called inactive. No stated cut-off is given here; in the data, active means inhibition above about 24%; inactive means the rest.

This test concerns the target Major prion protein (Homo sapiens) (UniProt P04156). Kind of test: reduces human prion protein on the cell surface, primary screen, cell-based, TR-FRET (AID 720596). Further: 0% = median of the test wells and 100% = reference compound wells. The following applies: cell surface PrPC, TR-FRET read-out; at 13.8 µM; active compounds read high.
`COC(=O)[C@]12C[C@H](CC(=O)NCc3ccc(C)o3)C(=O)N(CCC3=CCCCC3)C1=C[C@H](C(C)(C)C)O[C@@H]2C`: the inhibition is 7.81%.

In the case of `COc1ccc(C(=O)Cn2nnc(-c3ccc(N4CCOCC4)cc3)n2)cc1OC`, the inhibition is 2.45%.

Regarding `Cc1c(NC(=O)CN2C(=O)C(=O)N(Cc3ccccc3)C2=O)c(=O)n(-c2ccccc2)n1C`, the inhibition was -0.02%.

Take `COc1ccc2ccccc2c1CNc1nnnn1C`: the inhibition was -6.2%.

Regarding `c1ccc(CCC2=NCCn3cccc32)cc1`, the inhibition was -4.1% and -18.3%.

Consider `O=C(c1ccco1)N1CCN(CC(=O)N(C2CCCCC2)C2CCS(=O)(=O)C2)CC1` (stereo not drawn), for which the inhibition is 7.46%.

Turning to `COc1ccc(-c2cc(C(F)(F)F)nc(SCCC(=O)NCc3ccco3)n2)cc1`, the inhibition is -0.14%.

As to `O=C(Nc1cccn(Cc2ccccc2Cl)c1=O)NC1CCCCC1`, the inhibition was 24.9% (active).

With `Cc1c(C(=O)NCCN(C)C)oc2ccc(S(=O)(=O)N3CCCC3)cc12`, the inhibition was 1.49%.

Take `Cc1[nH]n(-c2ccccc2)c(=O)c1/C=N/NC(=O)c1ccoc1C`: the inhibition is 43.4% (active).

In the case of `COc1ccccc1NC(=O)COC(=O)CNC(=O)C1CCCCC1`, the inhibition was -3.12%.

`CCC(=O)N1c2ccccc2NC2=C(C(=O)CCC2)C1c1ccco1` (stereo not drawn): the inhibition is -1.24%.

As for `CCCCNC(=O)c1onc(CSc2cccc(OC)c2)c1C(=O)O`, the inhibition is 0.43%.

As to `Cc1cc2cc(CNC(=O)c3ccc(S(=O)(=O)N4CCOCC4)cc3)ccc2[nH]1`, the inhibition is 27.4% (active).

For the molecule `Cc1ccc(NC(=O)c2sc3nc(N)c(C#N)cc3c2N)cc1`, the inhibition was 29.7% (active).

For `O=C(Nc1nnc([C@H]2C[C@H](O)[C@@H](CO)O2)s1)c1cccc(Cl)c1`, the inhibition is -5.24%.

Turning to `CCC(C)NC(=O)c1nn(C)c(=O)c2ccccc12` (stereo not drawn), the inhibition was -2.76%.

With `CCCCCCCCCCCCn1ccc(=N)cc1`, the inhibition was 34.3% (active).

For `Cc1cccc(NC(=O)c2cc3c(C)nn(-c4ccccc4)c3s2)c1`, the inhibition is -2.71%.

With `Cc1ccc(Cl)cc1N1CCN(C(=O)c2cccc3c(=O)c(C)c(-c4ccccc4)oc23)CC1`, the inhibition is 3.53%.

With `CC(C)c1ccc(S(=O)(=O)N2CCN(C(=O)CN3C(=O)NC(C)(c4ccccc4)C3=O)CC2)cc1` (stereo not drawn), the inhibition is -0.25%.

Take `O=C1CCCC2=C1C(c1cccs1)n1nc(SCc3ccccc3)nc1N2` (stereo not drawn): the inhibition is 50.8% (active).

With `Cc1cccc(CC(=O)N2CCN=C2SCc2ccc([N+](=O)[O-])cc2)c1`, the inhibition is -5.21%.

On to `COc1cc(C)c(C(C)C)cc1S(=O)(=O)n1ccnc1`, for which the inhibition is -1.35%.

As for `Cc1ccc(S(=O)(=O)N(C)C)cc1NC(=O)c1ccc(-n2cncn2)c([N+](=O)[O-])c1`, the inhibition was -32.8%.

`O=C(CC(O)(C(F)(F)F)C(F)(F)F)Nc1ccc(Cl)c(Cl)c1`: the inhibition is 64.7% (active).

In the case of `COc1ccc(C[C@H]2CN3C(=NC[C@H]3C)N2CCNC(=O)CCC2CCCCC2)cc1`, the inhibition is -0.91%.

Turning to `CC(c1cccnc1)N(CCN(C)C)C(=O)Nc1ccc(Cl)c(Cl)c1` (stereo not drawn), the inhibition was 2.3%.

Regarding `CCC(C)(O)C(=O)OC1C(=O)OC2CC3C(C)=CC(=O)C(O)C3(C)C3C4(O)OCC23C1C(C)C4O` (stereo not drawn), the inhibition is 83.1% (active).

On to `Cc1ccc(CC(=O)Nc2ccc(S(=O)(=O)N3CCOCC3)cc2)cc1C`, for which the inhibition is 10.2%.

In the case of `Cc1ccc(S(=O)(=O)NCC2CCC(C(=O)N3CCOCC3)CC2)cc1` (stereo not drawn), the inhibition is 9.49%.

As for `CCOC(=O)[C@]12CCCC=C1N(Cc1ccc(OC)cc1)C(=O)[C@@H]2CC(=O)NCc1cccs1`, the inhibition is 6.08%.

Regarding `C=CCC[C@@H](CCCCC)OC(=O)/C=C/[C@@H](O)[C@H](O)C[C@H](O)CC=C`, the inhibition was -5.85%.

Turning to `CCc1c(N=O)c(-c2ccccc2)n(O)[n+]1[O-]`, the inhibition was -1.69%.

Take `Cc1ccc(OC(=O)c2c(C)nn(-c3ccccc3)c2C)cc1`: the inhibition is 4.97%.

In the case of `CC(C)(C)NC(=O)c1cccc(NC(=O)Cc2ccc(Br)cc2)c1`, the inhibition was 11%.

`Cc1ccc(NC(=O)N2c3ccccc3SC2c2ccco2)c(C)c1` (stereo not drawn): the inhibition is 2.15%.

For `CCOC(=O)C1CCN(C(=O)C2CCCN(S(=O)(=O)c3ccc(OC)c(Cl)c3)C2)CC1` (stereo not drawn), the inhibition was -3.34%.

Consider `CN(C)C(=O)CCc1ccc2c3c([nH]c2c1)[C@]1(C)[C@@H](C(=O)N2CCCCC2)C[C@H](CC(=O)NCCC2=CCCCC2)C(=O)N1CC3`, for which the inhibition is -3.09%.

Regarding `Cc1nc(CC(=O)NNS(=O)(=O)c2ccc(F)c(Cl)c2)cs1`, the inhibition was -3.65%.

In the case of `COC(=O)c1sccc1NC(=O)CC1C(=O)NCCN1C(=O)Nc1ccc(F)cc1F` (stereo not drawn), the inhibition is 4.59%.

Regarding `O=C(N/N=C/c1c(O)n(C2CC2)c(=S)[nH]c1=O)c1ccccc1Cl`, the inhibition is 6.86%.

As for `O=C(CCn1nnnc1CN1CCOCC1)N1CCC(c2ccccc2Cl)C1` (stereo not drawn), the inhibition was 1.76%.

For the molecule `Cc1nnc(NC(=O)CCC(=O)N2CCC(C)CC2)s1`, the inhibition was -8.95%.

`CC(C)Cn1c(N2CCN(C(=O)/C=C/c3ccccc3)CC2)nc2ccccc21`: the inhibition is -10.9%.

Take `CCCc1nc(SCC(=O)Nc2ccc(S(=O)(=O)N(C)C)cc2)c2ccccc2n1`: the inhibition was 52.8% (active).

With `Cc1ccc(C)c2[nH]c(=O)c(CCNC(=O)c3cccs3)cc12`, the inhibition is 1.05%.

On to `Cc1ccc(SCC(=O)NNC(=O)c2ccc(S(C)(=O)=O)cc2)cc1`, for which the inhibition is -1.94%.

Consider `COc1ccc(C)cc1NC(=O)CNCc1cccs1`, for which the inhibition is 0.34%.

For `CCOc1ccc(CCNC(=O)C2CCN(c3ccc(N4CCOCC4)nn3)CC2)cc1OCC`, the inhibition is -16.1%.

Turning to `O=C(Nc1ccccn1)C1CCN(S(=O)(=O)c2ccc3c(c2)OCCO3)CC1`, the inhibition is -7.97%.

`Cc1nc(NC(=O)CCC(=O)O)sc1C(=O)N(C)C`: the inhibition is 0.26%.

As for `O=C(CCS(=O)(=O)c1ccccc1)Nc1ccc(Cl)c(Cl)c1`, the inhibition was 4.48%.

`COCCNC(=O)C1(C)CCCN(Cc2cccc(F)c2)C1` (stereo not drawn): the inhibition is 10.6%.

For the molecule `CC(=O)N1CCCc2cc(S(=O)(=O)N3CCCC(C(=O)NCc4ccc(Cl)cc4)C3)ccc21` (stereo not drawn), the inhibition is 29.3% (active).

Consider `CCN1CCN(C(=O)C2CCCN(S(=O)(=O)c3ccc(OC)c(OC)c3)C2)CC1` (stereo not drawn), for which the inhibition was -1.58%.

With `CC(=O)NC(NC(=S)Nc1c(C)n(C)n(-c2ccccc2)c1=O)C(Cl)(Cl)Cl` (stereo not drawn), the inhibition was -1.39%.

As for `COc1ccc(C(=O)Nc2nc(-c3ccc(S(=O)(=O)N4CCOCC4)cc3)cs2)cc1`, the inhibition was 27.2% (active).

For the molecule `Cc1cccc(NC(=O)Cn2c(=O)n(Cc3ccccc3)c(=O)c3c(C)c(C)sc32)c1`, the inhibition is 4.63%.

`CC1(C(=O)NS(=O)(=O)Cc2cccc(Cl)c2)CCN1C(=O)Cc1ccc(Cl)cc1Cl` (stereo not drawn): the inhibition is 1.42%.

For `O=C(NC1CCCC1)C1c2ccccc2OCC(=O)N1CC(F)(F)F` (stereo not drawn), the inhibition is 1.68%.

With `CC12CN(Cc3ccccc3)CC(C)(CN(Cc3ccccc3)C1)C2=NO`, the inhibition is -7.09%.

In the case of `O=C(Nc1ccc(N2CCN(C(=O)c3ccccc3)CC2)c(Cl)c1)c1cccnc1`, the inhibition was 26.1% (active).

Regarding `O=C(Cn1nnc(-c2ccccc2)n1)NC(=O)NC1CCCC1`, the inhibition is 1.46%.

Take `O=C(Nc1ccc(F)cc1)Nc1nnc([C@H]2C[C@H](O)[C@@H](CO)O2)s1`: the inhibition is 1.64%.

On to `COc1cccc(C(=O)N2CCCC(CCC(=O)NCc3ccc(F)c(F)c3)C2)c1` (stereo not drawn), for which the inhibition was 1.57%.

As for `Cc1noc(C)c1NC(=O)Nc1ccc2c(c1)C(=O)N([C@H](C)CO)C[C@H](C)[C@@H](CN(C)S(=O)(=O)c1cn(C)cn1)O2`, the inhibition is 3.79%.

In the case of `CCN(Cc1ccncc1)C(=S)Nc1ccccc1C`, the inhibition was 0.38%.

`Cc1nnc(SCC(=O)NCc2cccs2)[nH]c1=O`: the inhibition was 0.4%.

`Cc1ccc(CN2CCCOCCS2(=O)=O)cc1`: the inhibition is 2.42%.

As for `CCN(CC)c1ccc(C(=O)NNC(=O)CCc2nc3ccccc3c(=O)[nH]2)cc1`, the inhibition is 1.99%.

As to `N#C/C=C1\Sc2ccccc2C(=O)N1CC(=O)N1CCN(S(=O)(=O)c2ccccc2)CC1`, the inhibition is 59.8% (active).

On to `NC(=O)C1CCN(Cc2nc3c(Br)cc(Br)cc3c(=O)[nH]2)CC1`, for which the inhibition is 28.2% (active).

In the case of `CCN(c1ccccc1)S(=O)(=O)c1ccc2[nH]c(=O)[nH]c2c1`, the inhibition was -6.81%.

`O=C(Nc1cc(F)cc(F)c1)OC1CCC12CCC(c1ccccc1)CC2` (stereo not drawn): the inhibition was 4.41%.

Take `COc1ccc2c(Cl)c(-c3nnco3)sc2c1`: the inhibition is 24.9% (active).

Take `Clc1ccc(-c2cc(COc3ccccc3)no2)cc1Cl`: the inhibition was -6.65%.

As for `COc1ccc(C)cc1NC(=O)CSc1nnc2ccc(-c3ccccn3)nn12`, the inhibition was -1.48%.

For `Cc1c(Br)c([N+](=O)[O-])nn1C(C)C(=O)Nc1nccs1` (stereo not drawn), the inhibition was -4.47%.

For `Cc1ccccc1N1CCN(C(=O)c2cccnc2)CC1`, the inhibition was -4.83%.

Regarding `COc1ccccc1CNC(=O)c1cc(-c2cc(F)ccc2OC)n[nH]1`, the inhibition was -1.69%.

Regarding `C=CCn1c(SCC(=O)c2c(N)n(C)c(=O)n(C)c2=O)nc2sc(CC)cc2c1=O`, the inhibition is 2.42%.

`CC(=O)N1c2ccc(S(=O)(=O)N3CCC(C(=O)NCc4ccc(F)cc4)CC3)cc2CC1C` (stereo not drawn): the inhibition is -0.57%.

In the case of `O=C(Nc1ccccc1Cl)/C(Cl)=C(\Cl)S(=O)c1ccccc1` (stereo not drawn), the inhibition is 93.7% (active).

As for `CSc1nnc(CNC(=O)c2ccccc2)n1-c1ccc(F)cc1`, the inhibition was 0.49%.

With `O=C(CCCCCN1C(=O)C2C3C=CC(C3)C2C1=O)Nc1ccccc1` (stereo not drawn), the inhibition is 3.7%.

With `CC1(C)CC(=O)C(C=NCc2cccnc2)=C(O)C1`, the inhibition was 6.76%.

Turning to `CCCCCn1nnnc1-c1nc2cc3ccccc3cc2[nH]c1=O`, the inhibition was -2.3%.

For orientation: inhibition means the change of the read-out against control, counted positive when it falls.

Values taken from PubChem BioAssay AID720596 (The Scripps Research Institute Molecular Screening Center, 2013).
